PAX8 reporter – inhibitors of PAX8 transcriptional activity in RMG-I cells; RMG-I TPO-luciferase reporter, SteadyGlo, 24 h; inhibition, % at 12.6 µM; 360,000 compounds, 1.2% hits;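 active = mean replicate inhibition at least 60% with every replicate also reaching 60%; inconclusive = only one of the two criteria is met; inactive = mean below 60% and not all replicates reaching 60%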;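 also: luciferase light reporting Pax8 driven TPO promoter activity; plate controls were median of neutral control wells for no effect and mitoxantrone controls for full effect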
EWS-Fli block – blocks EWS/Fli oncoprotein-driven transcription; A673 NR0B1-luciferase reporter, viability-normalised; inhibition, % at 12.6 µM; 350,000 compounds, 0.67% hits; AID 651661;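 active = mean inhibition of at least 50% after viability correction, with every replicate also passing that limit; inconclusive = mean reaches 50% but only one of two replicates passes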;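 also: firefly luciferase signal divided by Alamar Blue viability fluorescence both relative to DMSO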
EBV LMP1 NFkB – Epstein-Barr LMP1 NF-kappaB reporter inhibition. LMP1-induced NF-kappaB luciferase reporter cells, luminescence. inhibition, % at 12.5 µM. 350,000 compounds, 0.69% hits; in the data active = inhibition above about 41%; inconclusive = no clear call, values can overlap the other calls;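 also: 0% = neutral control wells and 100% = reference inhibitor control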
MITF TRPM1 inh – MITF TRPM1 promoter inhibition in SK-MEL-5 cells; AID 488899; inhibition, % at 12.5 µM; 330,000 compounds, 0.83% hits; SK-MEL-5 TRPM1 promoter luciferase, 24 h;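 active = mean inhibition across replicates of 60% or more, whatever share of single replicates reaches that level; inconclusive = some that reach 60%, reason not given; inactive = mean inhibition across replicates below 60%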
LGR2 inh – Drosophila LGR2 receptor signaling inhibition. HEK293 LGR2, CRE-luciferase, bursicon-stimulated, 4 h. inhibition, % at 9.99 µM. 380,000 compounds, 0.35% hits;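 active = drop in luminescence signal, shown as inhibition above about 50% in the replicate tests, limit read from the data, passing the limit was not always enough; inconclusive = probably only some replicates passing the limit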;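 also: agonist challenge used bursicon conditioned medium at about half maximal strength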
Shn3 inh set2 – inhibitors of Schnurri-3 3'UTR reporter in osteoblasts | Clone20 osteoblast Shn3 3'UTR firefly luciferase, 24 h | inhibition, % at 12.5 µM | 360,000 compounds, 0.52% hits;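 active = mean inhibition of at least 75% with every replicate also reaching 75%; inconclusive = mean inhibition at least 75% but some replicate below; inactive = mean inhibition below 75%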;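 also: 0% = median of neutral control wells and 100% = pilot-screen positive control compound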
An asterisk follows results filed as active; u = inconclusive; x = no result given. Only some compounds are listed: those with a hit (about 2.2% of all), similar ones and a draw of the others.

SMILES | PAX8 reporter | EWS-Fli block | EBV LMP1 NFkB | MITF TRPM1 inh | LGR2 inh | Shn3 inh set2
CC(=O)c1cccc(NC(=O)c2ccc3c(c2)OCO3)c1 | -126 | -62 | -17 | -36 | x | -33
CCNC(=O)C[C@H]1CC[C@H]2[C@H](COc3ccc(NC(=O)c4ccc(F)c(F)c4)cc3C(=O)N2C)O1 | -10 | 6 | x | x | -6 | x
CCNC(=O)[C@H]1[C@H](CO)[C@H]2Cn3c(cccc3=O)[C@@H]1N2C(=O)C1CCC1 | 3 | -17 | x | x | -16 | x
C[C@@H]1CN([C@H](C)CO)C(=O)Cc2cc(NC(=O)Nc3ccc(C(F)(F)F)cc3)ccc2O[C@H]1CN(C)S(=O)(=O)c1cccs1 | -18 | -5 | x | x | 11 | x
COC(=O)c1c(NC(=O)Cc2ccccc2)sc2c1CC(C)(C)NC2(C)C | -1 | 0 | 1 | -4 | -7 | -14
CC(C)(C)OC(=O)N[C@@H](Cc1ccccc1)c1nnc(S(=O)(=O)Cc2ccccc2)o1 | 14 | x | x | x | x | x
COc1ccc(S(=O)(=O)N(C)C[C@H]2OCCCC[C@H](C)Oc3ccc(NC(=O)Nc4c(C)noc4C)cc3C(=O)N([C@@H](C)CO)C[C@@H]2C)cc1 | -5 | -18 | x | x | 1 | x
C[C@@H]1CCCCO[C@@H](CN(C)C(=O)NC2CCCCC2)[C@H](C)CN([C@@H](C)CO)C(=O)c2cc(NC(=O)C3CCCCC3)ccc2O1 | 9 | 7 | x | x | -3 | x
Nc1nc(CCl)nc(Nc2ccccc2)n1 | 88* | 34 | -14 | -20 | 1 | 9
Cc1ccc(S(=O)(=O)N(C)C[C@@H]2Oc3ccc(NC(=O)Nc4ccc(C(F)(F)F)cc4)cc3CC(=O)N([C@H](C)CO)C[C@@H]2C)cc1 | 97* | u | x | x | 28 | x
CO[C@@H]1CN(C)C(=O)c2ccc(NC(=O)C3CCC3)cc2OC[C@@H](C)N(Cc2ccncc2)C[C@H]1C | -6 | x | x | x | 1 | x
C[C@@H]1CN([C@@H](C)CO)C(=O)c2cccc(NS(=O)(=O)c3ccc(Cl)cc3)c2O[C@H]1CN(C)Cc1ccncc1 | -12 | 2 | x | x | 8 | x
COc1ccc(NCC(O)COc2ccc(C(C)(C)C)cc2)cc1 (stereo unspecified) | -6 | 15 | 43* | 8 | -17 | 25
CCCC(c1nnnn1Cc1ccc(OC)cc1)N1CCN(c2ccccc2)CC1 (stereo unspecified) | x | x | 3 | -4 | x | 89*
CC(C)(C)n1nnnc1C(c1ccc(C(F)(F)F)cc1)N(Cc1ccc(F)cc1)Cc1ccco1 (stereo unspecified) | x | x | 1 | 3 | x | 89*
C[C@H](CO)N1C[C@H](C)[C@@H](CN(C)Cc2ccc(C(F)(F)F)cc2)Oc2ccc(NC(=O)Cc3ccccc3)cc2CC1=O | 52 | x | x | x | 2 | x
CCOc1cccc(/C=N/NC(=O)c2cc(C3CC3)[nH]n2)c1O | 36 | 8 | -4 | 61* | -10 | 95*
O=C(Nc1cccc(Cl)c1Cl)C1CC(=O)N(c2ccc(Br)cc2)C1 (stereo unspecified) | x | x | 7 | 22 | x | 87*
C[C@H](CO)N1C[C@H](C)[C@H](CN(C)C(=O)Nc2cccc3ccccc23)Oc2c(NS(=O)(=O)c3ccc(Cl)cc3)cccc2C1=O | x | 3 | x | x | -2 | x
COc1ccc(N2C(=O)C(=O)/C(=C(/O)c3ccc(C)cc3)C2c2cccnc2)cc1 (stereo unspecified) | 12 | x | 44* | -7 | 16 | -29
Cc1ccc2[nH]c3c(c2c1)CCCC3NC(=O)CCl (stereo unspecified) | x | x | 87* | 55 | x | 24
COc1ccccc1NS(=O)(=O)c1cccc(C(=O)N/N=C/c2ccc3c(c2)OCCO3)c1 | -28 | x | 5 | -5 | -42 | 69
Cc1ccc(-n2[nH]c(=O)c(-c3ccccn3)c2C)cc1 | 75* | 74* | 66* | 83* | 94* | 79
O=C(Nc1cccc(-c2cnc3ccccc3n2)c1)c1ccccc1 | x | x | 8 | -4 | -27 | -25
COc1ccc(S(=O)(=O)N(C)C[C@H]2Oc3ccc(NC(=O)CCCN(C)C)cc3C(=O)N([C@@H](C)CO)C[C@H]2C)cc1 | -8 | -1 | x | x | 17 | x
COc1cccc(/C=N/NC(=O)c2c(C)nc3ccc(Br)cn23)c1O | x | x | 63* | 67* | x | u

Screening results (PubChem BioAssay)
